According to PubChem BioAssay (EPA / NIEHS):
Inconclusive results are not listed. Calls of active or inactive are those of the source. How the source made its calls: active means hit-call score of the fitted dose curve at least 0.9, where 1 is the maximum; inconclusive means response in the unintended direction; inactive means score below 0.9.

Target: human Matrix Metalloproteinase-9 (MMP9), MMP9 (gene 4318) (UniProt P14780)
Experiment: NVS_ENZ_hMMP9: NovaScreen (NVS) Enzymatic Assay for human Matrix Metalloproteinase-9 (MMP9) (AID 2283190);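 further: active means inhibition seen as loss of fluorescence signal versus DMSO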
Method: NVS_ENZ_hMMP9 is a biochemical, single-readout assay that uses extracted gene-proteins in a cell-free assay. Measurements were taken 1 hour after chemical dosing in a 96-well plate.NVS_ENZ_hMMP9 is one of one assay component(s) measured or calculated from the NVS_ENZ_hMMP9 assay. It is designed to make measurements of enzyme activity, a form of enzyme reporter, as detected with fluorescence intensity signals by Fluorescence technology.Data from the assay component NVS_ENZ_hMMP9 was analyzed into 1 assay endpoint. This assay endpoint, NVS_ENZ_hMMP9, was analyzed in the positive analysis fitting direction relative to DMSO as the negative control and baseline of activity. Using a type of enzyme reporter, loss-of-signal activity can be used to understand changes in the enzymatic activity as they relate to the gene MMP9. Furthermore, this assay endpoint can be referred to as a primary readout, because this assay has produced multiple assay endpoints where this one serves a enzymatic activity function. To generalize the intended target to other relatable targets, this assay endpoint is annotated to the protease intended target family, where the subfamily is matrix metalloproteinase.
Binding assays used specific radioligands (tritiated, iodinated) with non-radioactive competitive displacement ligands in agonist or antagonist protocols (as indicated) and various reference compounds and inhibitors to titrate specific binding to receptors and transporters. Most enzyme assays (CYPs, kinases, phosphatases, proteases, HDACs) used recombinant protein and specific substrates (fluorescence mostly, some colorimetric and radioactive) and inhibitors, followed by a biochemical separation of substrate and product. All assays for the biochemical HTS were initially run in duplicate at a single concentration (10 uM for CYP450 assays and 25 uM for all others). […] Each assay was run with positive and negative controls, and concurrent controls on every plate. The follow-up (secondary) screen tested active chemical-pairs in concentration series, as well as a few additional assays not tested in the primary screen, some selected negative inactives, and several cases re-run in the concentration series for confirmatory purposes.

Chain of human Matrix Metalloproteinase-9 (MMP9), MMP9 (gene 4318) (P14780 whole entry, looked up): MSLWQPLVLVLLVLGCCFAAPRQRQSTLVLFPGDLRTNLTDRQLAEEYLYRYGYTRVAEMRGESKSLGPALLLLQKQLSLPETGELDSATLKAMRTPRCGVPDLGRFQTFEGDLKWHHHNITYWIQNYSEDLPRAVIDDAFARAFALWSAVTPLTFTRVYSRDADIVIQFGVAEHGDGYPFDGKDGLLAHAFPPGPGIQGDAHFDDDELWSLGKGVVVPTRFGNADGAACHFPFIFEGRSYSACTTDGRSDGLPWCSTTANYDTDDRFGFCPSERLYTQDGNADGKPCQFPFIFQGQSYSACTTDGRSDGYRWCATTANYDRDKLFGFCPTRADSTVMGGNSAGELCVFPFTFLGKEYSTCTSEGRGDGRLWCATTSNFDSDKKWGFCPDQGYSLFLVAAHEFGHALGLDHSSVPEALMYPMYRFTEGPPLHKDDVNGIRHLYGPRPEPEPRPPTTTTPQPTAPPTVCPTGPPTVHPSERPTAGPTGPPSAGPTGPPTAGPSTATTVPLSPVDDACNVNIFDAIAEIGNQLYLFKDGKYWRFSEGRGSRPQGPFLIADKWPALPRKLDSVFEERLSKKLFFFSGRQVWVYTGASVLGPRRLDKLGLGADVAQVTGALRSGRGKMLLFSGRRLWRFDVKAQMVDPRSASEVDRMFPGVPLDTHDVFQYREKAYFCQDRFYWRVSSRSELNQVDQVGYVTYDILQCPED

| SMILES | AC50 | outcome |
| --- | --- | --- |
| Cc1c(C(=O)O)c(O)cc2c1C(=O)c1c(O)c([C@@H]3O[C@H](CO)[C@@H](O)[C@H](O)[C@H]3O)c(O)c(O)c1C2=O | 4.45 µM (active) | – |
| Nc1ccccc1N | – | inactive |
| O=C(N[C@@H](Cc1ccccc1)[C@@H](O)C(=O)N1C[C@@H](O)[C@@H](O)C1)c1cc2cc(Cl)ccc2[nH]1 | – | inactive |
| CCCc1cc(=O)[nH]c(=S)[nH]1 | 8.66 µM (active) | – |
| CNC(=O)[C@H]1O[C@@H](n2cnc3c(NCc4cc(Cl)ccc4OCc4cc(C)no4)ncnc32)[C@H](O)[C@@H]1N | 8.35 µM (active) | – |
| O=C(O)Cc1ccccc1Nc1c(Cl)cccc1Cl | – | inactive |
| NCCO | – | inactive |
| CCCCc1ccc2c(n1)[C@@H](c1ccc(OC)cc1C[C@H](C)C(=O)O)[C@H](C(=O)O)[C@H]2c1ccc2c(c1)OCO2 | – | inactive |
| CCNc1cccc(C)c1 | – | inactive |
| NS(=O)(=O)c1cc2c(cc1Cl)NCNS2(=O)=O | – | inactive |
